# Reference: publication PMC7862700, “An all-to-all approach to the identification of sequence-specific readers for epigenetic DNA modifications on cytosine”
# Key:
# Experiment in all cases: DAPPL (digital affinity profiling via proximity ligation, sequencing); 10 mM Tris-HCl pH 7.5, 50 mM NaCl, 1 mM DTT, 4% glycerol, room temperature, 30 min; GST-TFs on glutathione beads, 16-mer random dsDNA library, 0.1% formaldehyde crosslink after washing; high values mean tight binding
# [1] = biological target: T1, FEV (Homo sapiens, UniProt Q99581 1-238); details: protein: recombinant; tags: N-terminal GST; dsDNA, one strand shown
# T1 sequence: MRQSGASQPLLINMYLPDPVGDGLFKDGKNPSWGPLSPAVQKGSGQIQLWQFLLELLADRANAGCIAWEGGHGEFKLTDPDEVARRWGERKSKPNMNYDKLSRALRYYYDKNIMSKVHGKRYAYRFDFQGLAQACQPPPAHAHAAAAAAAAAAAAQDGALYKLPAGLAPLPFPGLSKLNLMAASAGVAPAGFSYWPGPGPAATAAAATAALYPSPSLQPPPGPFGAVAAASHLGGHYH
# Outline: (§1)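 Pools of DNA-barcoded human transcription factors, expressed in yeast as GST fusions on glutathione beads and combined with a tag-only sample, were incubated with 200 nmole of a 16-mer random double-stranded DNA library. Incubation took 30 min at room temperature in Tris/NaCl/DTT/glycerol buffer and was followed by washing, 0.1% formaldehyde crosslinking, proximity ligation (BsaI/T4 ligase, 1 h, 37 °C), PCR amplification and sequencing on an Illumina NextSeq500. Binding signal is the ratio of a hexamer's read frequency for a factor to its frequency for the tag-only sample.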
# [2] = biological target: ETV5 (Homo sapiens, UniProt P41161 1-510); details: protein: recombinant; tags: N-terminal GST; dsDNA, one strand shown
# ETV5, sequence (P41161 whole entry): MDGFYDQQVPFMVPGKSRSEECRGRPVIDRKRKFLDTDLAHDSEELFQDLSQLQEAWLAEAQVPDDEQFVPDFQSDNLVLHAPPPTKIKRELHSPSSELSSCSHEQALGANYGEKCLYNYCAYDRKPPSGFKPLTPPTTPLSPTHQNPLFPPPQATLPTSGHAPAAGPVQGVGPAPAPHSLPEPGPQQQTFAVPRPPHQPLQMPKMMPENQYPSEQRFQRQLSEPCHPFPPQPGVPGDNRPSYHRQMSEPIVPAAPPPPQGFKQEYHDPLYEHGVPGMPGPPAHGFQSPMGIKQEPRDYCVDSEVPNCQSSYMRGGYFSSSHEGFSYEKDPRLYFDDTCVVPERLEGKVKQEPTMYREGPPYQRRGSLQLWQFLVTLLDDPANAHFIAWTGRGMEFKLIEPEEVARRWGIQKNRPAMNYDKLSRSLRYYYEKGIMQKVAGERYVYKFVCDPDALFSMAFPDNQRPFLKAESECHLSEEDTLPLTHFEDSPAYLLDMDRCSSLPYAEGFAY
# Outline: as §1
# [3] = biological target: HSF1 (Homo sapiens, UniProt Q00613 1-529); details: protein: recombinant; tags: N-terminal GST; chain copies: 3; dsDNA, one strand shown
# HSF1, sequence (Q00613 whole entry): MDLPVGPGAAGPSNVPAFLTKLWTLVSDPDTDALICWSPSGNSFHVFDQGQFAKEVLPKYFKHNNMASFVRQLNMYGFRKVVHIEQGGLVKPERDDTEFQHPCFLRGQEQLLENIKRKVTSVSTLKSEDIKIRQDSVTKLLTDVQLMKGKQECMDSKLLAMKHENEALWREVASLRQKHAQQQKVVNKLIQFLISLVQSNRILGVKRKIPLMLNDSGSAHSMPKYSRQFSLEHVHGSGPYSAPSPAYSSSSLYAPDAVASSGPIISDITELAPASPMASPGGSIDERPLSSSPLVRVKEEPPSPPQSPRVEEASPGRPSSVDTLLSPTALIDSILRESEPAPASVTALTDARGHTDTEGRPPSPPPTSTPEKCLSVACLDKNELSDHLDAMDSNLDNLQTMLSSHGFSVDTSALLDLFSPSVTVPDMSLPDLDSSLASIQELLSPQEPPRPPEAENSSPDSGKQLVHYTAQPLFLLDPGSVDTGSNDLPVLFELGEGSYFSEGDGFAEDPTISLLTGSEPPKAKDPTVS
# Outline: as §1
# [4] = biological target: T2, SPIC (Homo sapiens, UniProt Q8N5J4 1-248); details: protein: recombinant; tags: N-terminal GST; dsDNA, one strand shown
# T2 sequence: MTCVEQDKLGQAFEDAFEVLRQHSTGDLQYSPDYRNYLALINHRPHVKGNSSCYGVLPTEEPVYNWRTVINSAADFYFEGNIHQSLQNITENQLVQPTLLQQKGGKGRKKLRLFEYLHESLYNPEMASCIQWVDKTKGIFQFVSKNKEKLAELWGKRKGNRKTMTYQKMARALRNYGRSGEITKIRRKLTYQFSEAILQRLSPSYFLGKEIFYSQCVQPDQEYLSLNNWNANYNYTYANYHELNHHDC
# Outline: as §1
# [5] = biological target: ELF4 (Homo sapiens, UniProt Q99607 1-663); details: protein: recombinant; tags: N-terminal GST; dsDNA, one strand shown
# ELF4, sequence (Q99607 whole entry): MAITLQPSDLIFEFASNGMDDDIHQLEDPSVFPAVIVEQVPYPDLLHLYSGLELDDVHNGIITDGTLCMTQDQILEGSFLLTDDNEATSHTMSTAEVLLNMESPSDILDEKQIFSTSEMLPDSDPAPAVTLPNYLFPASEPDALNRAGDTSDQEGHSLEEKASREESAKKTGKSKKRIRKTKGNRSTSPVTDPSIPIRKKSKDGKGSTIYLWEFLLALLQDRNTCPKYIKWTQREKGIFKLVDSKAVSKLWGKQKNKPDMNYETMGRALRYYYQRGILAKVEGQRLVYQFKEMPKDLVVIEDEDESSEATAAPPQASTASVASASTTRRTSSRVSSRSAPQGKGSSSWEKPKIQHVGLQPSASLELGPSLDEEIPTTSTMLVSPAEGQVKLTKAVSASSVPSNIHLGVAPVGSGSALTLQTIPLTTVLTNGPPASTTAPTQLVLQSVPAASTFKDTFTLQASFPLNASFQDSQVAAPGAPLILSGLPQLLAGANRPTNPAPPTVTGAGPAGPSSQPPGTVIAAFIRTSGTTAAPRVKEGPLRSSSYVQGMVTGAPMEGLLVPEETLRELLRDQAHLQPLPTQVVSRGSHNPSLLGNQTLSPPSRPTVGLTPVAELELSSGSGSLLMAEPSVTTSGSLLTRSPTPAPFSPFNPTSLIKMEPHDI
# Outline: as §1
# [6] = biological target: T3, ELK4 (Homo sapiens, UniProt P28324-2 1-405); details: protein: recombinant; tags: N-terminal GST; dsDNA, one strand shown
# T3 sequence: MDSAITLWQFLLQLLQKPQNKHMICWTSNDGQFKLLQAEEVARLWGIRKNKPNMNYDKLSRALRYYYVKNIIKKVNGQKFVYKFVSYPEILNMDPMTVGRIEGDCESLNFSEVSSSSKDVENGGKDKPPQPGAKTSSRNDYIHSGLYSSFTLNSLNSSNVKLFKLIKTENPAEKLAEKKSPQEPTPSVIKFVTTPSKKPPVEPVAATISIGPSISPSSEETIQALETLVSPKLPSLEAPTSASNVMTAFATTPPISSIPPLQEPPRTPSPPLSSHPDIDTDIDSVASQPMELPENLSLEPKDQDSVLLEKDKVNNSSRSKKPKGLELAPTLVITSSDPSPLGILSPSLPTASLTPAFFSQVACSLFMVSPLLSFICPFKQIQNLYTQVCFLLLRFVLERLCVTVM
# Outline: as §1
# [7] = biological target: T4, ETV2 (Homo sapiens, UniProt O00321 1-342); details: protein: recombinant; tags: N-terminal GST; dsDNA, one strand shown
# T4 sequence: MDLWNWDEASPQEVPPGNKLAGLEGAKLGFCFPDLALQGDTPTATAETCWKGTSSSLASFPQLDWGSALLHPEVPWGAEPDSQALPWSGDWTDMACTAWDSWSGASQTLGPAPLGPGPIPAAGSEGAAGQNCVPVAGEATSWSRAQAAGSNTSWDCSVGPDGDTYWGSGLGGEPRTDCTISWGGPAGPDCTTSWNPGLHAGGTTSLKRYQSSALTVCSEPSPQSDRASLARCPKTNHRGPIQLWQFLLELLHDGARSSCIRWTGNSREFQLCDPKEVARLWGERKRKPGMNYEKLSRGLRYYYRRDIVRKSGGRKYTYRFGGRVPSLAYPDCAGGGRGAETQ
# Outline: as §1
# [8] = biological target: T5, ELF3 (Homo sapiens, UniProt P78545 1-371); details: protein: recombinant; tags: N-terminal GST; dsDNA, one strand shown
# T5 sequence: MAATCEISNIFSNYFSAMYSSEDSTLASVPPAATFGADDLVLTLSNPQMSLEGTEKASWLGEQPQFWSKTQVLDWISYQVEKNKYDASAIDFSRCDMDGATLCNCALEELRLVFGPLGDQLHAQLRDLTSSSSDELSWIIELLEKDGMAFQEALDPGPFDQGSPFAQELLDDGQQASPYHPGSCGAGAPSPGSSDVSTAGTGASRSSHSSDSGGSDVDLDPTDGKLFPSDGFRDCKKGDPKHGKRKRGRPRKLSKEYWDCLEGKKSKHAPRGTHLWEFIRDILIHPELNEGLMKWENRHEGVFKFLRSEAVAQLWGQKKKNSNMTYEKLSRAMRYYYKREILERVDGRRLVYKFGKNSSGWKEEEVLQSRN
# Outline: as §1
# [9] = biological target: CRX (Homo sapiens, UniProt O43186 1-299); details: protein: recombinant; tags: N-terminal GST; dsDNA, one strand shown
# CRX, sequence (O43186 whole entry): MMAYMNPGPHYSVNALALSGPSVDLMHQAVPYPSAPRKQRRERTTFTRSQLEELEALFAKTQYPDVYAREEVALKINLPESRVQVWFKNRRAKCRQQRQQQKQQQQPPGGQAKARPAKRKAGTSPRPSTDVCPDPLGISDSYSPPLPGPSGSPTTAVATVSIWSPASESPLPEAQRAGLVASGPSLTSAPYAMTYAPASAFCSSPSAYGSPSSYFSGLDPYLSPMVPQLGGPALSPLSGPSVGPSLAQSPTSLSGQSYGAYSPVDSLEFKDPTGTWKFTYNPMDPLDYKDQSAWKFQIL
# Outline: as §1
# [10] = biological target: ETV1 (Homo sapiens, UniProt P50549 1-477); details: protein: recombinant; tags: N-terminal GST; dsDNA, one strand shown
# ETV1, sequence (P50549 whole entry): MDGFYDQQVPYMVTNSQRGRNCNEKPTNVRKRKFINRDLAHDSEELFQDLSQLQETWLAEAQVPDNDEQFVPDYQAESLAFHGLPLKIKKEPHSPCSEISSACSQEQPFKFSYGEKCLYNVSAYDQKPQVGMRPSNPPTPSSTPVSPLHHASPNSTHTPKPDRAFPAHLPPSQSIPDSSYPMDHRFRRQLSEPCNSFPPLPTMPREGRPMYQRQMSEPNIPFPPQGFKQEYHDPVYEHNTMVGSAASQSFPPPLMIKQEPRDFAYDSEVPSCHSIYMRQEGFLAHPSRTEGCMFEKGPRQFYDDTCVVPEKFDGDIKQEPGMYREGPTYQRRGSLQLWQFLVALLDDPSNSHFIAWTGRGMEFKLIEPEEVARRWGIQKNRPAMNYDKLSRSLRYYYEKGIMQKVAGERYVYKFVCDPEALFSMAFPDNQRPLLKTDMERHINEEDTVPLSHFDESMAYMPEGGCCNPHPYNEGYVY
# Outline: as §1
# [11] = biological target: T6, ERF (Homo sapiens, UniProt P50548 1-548); details: protein: recombinant; tags: N-terminal GST; dsDNA, one strand shown
# T6 sequence: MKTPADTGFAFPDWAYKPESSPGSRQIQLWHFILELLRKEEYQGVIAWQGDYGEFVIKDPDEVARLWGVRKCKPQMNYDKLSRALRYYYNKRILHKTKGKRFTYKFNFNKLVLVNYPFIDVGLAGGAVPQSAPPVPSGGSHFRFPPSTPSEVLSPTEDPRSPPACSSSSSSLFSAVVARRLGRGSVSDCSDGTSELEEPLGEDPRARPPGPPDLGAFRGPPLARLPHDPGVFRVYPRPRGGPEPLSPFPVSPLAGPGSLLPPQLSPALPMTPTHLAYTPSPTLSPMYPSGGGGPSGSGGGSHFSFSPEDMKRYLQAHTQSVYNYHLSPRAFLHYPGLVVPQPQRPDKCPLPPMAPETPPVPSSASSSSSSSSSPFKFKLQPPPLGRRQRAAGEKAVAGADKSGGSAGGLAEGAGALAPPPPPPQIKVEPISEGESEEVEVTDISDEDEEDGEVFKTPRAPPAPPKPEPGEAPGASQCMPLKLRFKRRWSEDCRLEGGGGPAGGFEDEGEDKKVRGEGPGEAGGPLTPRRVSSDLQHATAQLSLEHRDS
# Outline: as §1
# [12] = biological target: T7, ETV3L (Homo sapiens, UniProt Q6ZN32 1-361); details: protein: recombinant; tags: N-terminal GST; dsDNA, one strand shown
# T7 sequence: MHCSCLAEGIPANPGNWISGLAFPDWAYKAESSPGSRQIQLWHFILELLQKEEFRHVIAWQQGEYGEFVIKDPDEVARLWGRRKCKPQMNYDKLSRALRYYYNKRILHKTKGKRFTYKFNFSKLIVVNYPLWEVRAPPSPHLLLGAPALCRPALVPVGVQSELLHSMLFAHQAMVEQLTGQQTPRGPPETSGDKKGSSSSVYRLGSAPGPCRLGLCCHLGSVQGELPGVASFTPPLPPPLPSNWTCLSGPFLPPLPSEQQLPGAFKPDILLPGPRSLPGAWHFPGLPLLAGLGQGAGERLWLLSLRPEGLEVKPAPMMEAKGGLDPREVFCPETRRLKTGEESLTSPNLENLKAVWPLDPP
# Outline: as §1
# [13] = biological target: T8, ETS2 (Homo sapiens, UniProt P15036 1-469); details: protein: recombinant; tags: N-terminal GST; dsDNA, one strand shown
# T8 sequence: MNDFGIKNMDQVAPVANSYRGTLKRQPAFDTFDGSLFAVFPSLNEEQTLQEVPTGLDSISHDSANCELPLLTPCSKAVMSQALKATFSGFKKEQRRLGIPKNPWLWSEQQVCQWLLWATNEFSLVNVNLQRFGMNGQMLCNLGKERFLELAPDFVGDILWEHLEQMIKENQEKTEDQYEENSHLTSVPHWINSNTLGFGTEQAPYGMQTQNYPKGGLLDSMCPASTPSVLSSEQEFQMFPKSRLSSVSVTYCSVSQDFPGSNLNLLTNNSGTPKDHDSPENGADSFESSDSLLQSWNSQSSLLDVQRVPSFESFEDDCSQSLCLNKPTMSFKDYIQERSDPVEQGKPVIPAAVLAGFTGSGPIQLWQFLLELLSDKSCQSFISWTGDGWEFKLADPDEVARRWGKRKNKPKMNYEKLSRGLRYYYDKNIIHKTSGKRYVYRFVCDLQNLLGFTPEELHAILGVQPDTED
# Outline: as §1
# [14] = biological target: T9, SPDEF (Homo sapiens, UniProt O95238 1-335); details: protein: recombinant; tags: N-terminal GST; dsDNA, one strand shown
# T9 sequence: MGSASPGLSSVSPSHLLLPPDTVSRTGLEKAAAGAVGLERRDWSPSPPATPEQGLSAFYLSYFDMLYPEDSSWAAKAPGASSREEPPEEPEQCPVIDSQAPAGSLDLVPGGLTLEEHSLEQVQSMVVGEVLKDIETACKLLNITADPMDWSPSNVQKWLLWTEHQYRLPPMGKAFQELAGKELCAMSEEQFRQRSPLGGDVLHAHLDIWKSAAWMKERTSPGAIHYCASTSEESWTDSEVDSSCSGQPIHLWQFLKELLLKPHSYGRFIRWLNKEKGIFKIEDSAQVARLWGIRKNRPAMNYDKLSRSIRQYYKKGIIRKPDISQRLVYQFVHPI
# Outline: as §1
# [15] = biological target: T10, ELF5 (Homo sapiens, UniProt Q9UKW6-2 1-255); details: protein: recombinant; tags: N-terminal GST; dsDNA, one strand shown
# T10 sequence: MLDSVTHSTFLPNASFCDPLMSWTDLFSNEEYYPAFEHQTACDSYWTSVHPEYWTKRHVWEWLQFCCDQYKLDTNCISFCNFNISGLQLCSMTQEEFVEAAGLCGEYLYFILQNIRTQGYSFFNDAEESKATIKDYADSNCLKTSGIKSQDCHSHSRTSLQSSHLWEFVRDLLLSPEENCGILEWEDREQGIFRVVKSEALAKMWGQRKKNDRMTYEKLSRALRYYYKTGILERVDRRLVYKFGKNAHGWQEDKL
# Outline: as §1
# [16] = biological target: T11, ETV3 (Homo sapiens, UniProt P41162-2 1-143); details: protein: recombinant; tags: N-terminal GST; dsDNA, one strand shown
# T11 sequence: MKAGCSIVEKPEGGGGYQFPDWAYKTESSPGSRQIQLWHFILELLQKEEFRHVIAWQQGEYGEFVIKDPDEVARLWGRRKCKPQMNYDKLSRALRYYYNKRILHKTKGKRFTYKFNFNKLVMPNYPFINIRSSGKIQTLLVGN
# Outline: as §1
# [17] = biological target: ETV6 (Homo sapiens, UniProt P41212 1-452); details: protein: recombinant; tags: N-terminal GST; dsDNA, one strand shown
# ETV6, sequence (P41212 whole entry): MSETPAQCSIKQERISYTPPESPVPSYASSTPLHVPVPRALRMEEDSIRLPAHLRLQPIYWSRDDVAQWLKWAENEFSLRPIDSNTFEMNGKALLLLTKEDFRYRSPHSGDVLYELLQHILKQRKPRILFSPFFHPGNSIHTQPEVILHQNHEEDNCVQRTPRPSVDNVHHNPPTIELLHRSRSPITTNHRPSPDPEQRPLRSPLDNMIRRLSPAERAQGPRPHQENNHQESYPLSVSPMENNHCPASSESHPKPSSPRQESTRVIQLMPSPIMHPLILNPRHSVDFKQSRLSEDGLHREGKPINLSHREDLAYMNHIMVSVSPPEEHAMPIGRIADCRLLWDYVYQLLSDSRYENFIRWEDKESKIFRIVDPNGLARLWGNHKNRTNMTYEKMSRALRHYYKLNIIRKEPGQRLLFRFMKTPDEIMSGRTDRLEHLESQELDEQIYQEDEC
# Outline: as §1
sequence,measurement,setting,value
CCGTAA,binding signal,[1],"1.07 fold enrichment (6-mer frequency, TF over GST control)"
same,binding signal,[2],"1.06 fold enrichment (6-mer frequency, TF over GST control)"
same,binding signal,[3],"1.09 fold enrichment (6-mer frequency, TF over GST control)"
same,binding signal,[4],"1.03 fold enrichment (6-mer frequency, TF over GST control)"
same,binding signal,[5],"1.14 fold enrichment (6-mer frequency, TF over GST control)"
same,binding signal,[6],"1.15 fold enrichment (6-mer frequency, TF over GST control)"
same,binding signal,[7],"1.2 fold enrichment (6-mer frequency, TF over GST control)"
same,binding signal,[8],"1.1 fold enrichment (6-mer frequency, TF over GST control)"
same,binding signal,[9],"1.27 fold enrichment (6-mer frequency, TF over GST control)"
same,binding signal,[10],"1.05 fold enrichment (6-mer frequency, TF over GST control)"
same,binding signal,[11],"1.08 fold enrichment (6-mer frequency, TF over GST control)"
same,binding signal,[12],"1.12 fold enrichment (6-mer frequency, TF over GST control)"
same,binding signal,[13],"1.16 fold enrichment (6-mer frequency, TF over GST control)"
same,binding signal,[14],"1.2 fold enrichment (6-mer frequency, TF over GST control)"
same,binding signal,[15],"1.22 fold enrichment (6-mer frequency, TF over GST control)"
same,binding signal,[16],"1.12 fold enrichment (6-mer frequency, TF over GST control)"
same,binding signal,[17],"1.08 fold enrichment (6-mer frequency, TF over GST control)"
